Shown are actives, neighbours in structure and some others; about 19% of the full set was active somewhere.
HT1080NT lethal = qHTS for induction of synthetic lethality in tumor cells producing 2HG: qHTS for the HT-1080-NT fibrosarcoma cell line | HT-1080-NT fibrosarcoma viability, CellTiter-Glo ATP luminescence, 48 h | Potency, µM (doses to about 46.1 µM), for the others: at the highest dose activity, negative = less viability, most hits filed as cytotoxic | actives 1.6% (n = 360,000);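 also: NT is the 2HG producing partner of a matched IDH1 knockdown line; potency is read from the fitted curve at half-maximal effect; 0% = DMSO-treated cells and -100% = media-only wells without cells; nearly all actives have a fitted effect of over 55% in size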
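750 cells/well, RPMI + 5% FBS; 2 h settle, compound pin-transfer, 48 h at 37 degrees C. CellTiter-Glo 10 min RT, luminescence. Normalized to DMSO and media-only wells.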
IL1B secr inh = qHTS for Inhibitors of Inflammasome Signaling: IL-1-beta AlphaLISA Primary Screen | THP-1 LPS/ATP IL-1B secretion, AlphaLISA, 16 h; hits give low values | activity change, % at 57.5 µM | actives 4.7% (n = 360,000) | AID 743279, 2014; in the data active = activity change below about -50%; inconclusive = mostly about -30% to -49%
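Secreted IL-1B measured by AlphaLISA bead assay after 16 h compound exposure of THP-1 cells; compounds (final up to 57.5 uM) added 1 h before LPS (250 ng/mL) and ATP (1.25 mM) stimulation; lower signal means less secretion.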
HT1080 IDH1KD tx = qHTS for induction of synthetic lethality in tumor cells producing 2HG: qHTS for the HT-1080-IDH1KD cell line | Potency, µM (doses to about 46.1 µM), without a hit: top-dose activity, negative = toxicity, most hits filed as cytotoxic | actives 2% (n = 360,000) | HT-1080 IDH1 knockdown viability, ATP luminescence, 48 h;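 also: potency is read from the fitted curve at half-maximal effect; 0% = DMSO wells and -100% = cell-free medium wells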
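Cytotoxicity counter-line: IDH1KD HT-1080, 48 h, CellTiter-Glo. Curves classed by r2, magnitude and activity.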
DT40 TDP1 no CPT = qHTS for Inhibitors of human tyrosyl-DNA phosphodiesterase 1 (TDP1): qHTS in cells in absence of CPT; Potency, µM (top dose mostly 46.2 µM), for inactives: at the top dose activity change, negative = growth inhibition, hits mostly inhibitors; actives 15% (n = 420,000); DT40 Tdp1-/- hTDP1 cells, no CPT, ATP luminescence, 48 h; also: potency is read from the fitted curve at half-maximal effect; nearly all actives have a fitted effect of over 55% in size
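Seeded 400 DT40-hTDP1 cells/well (vehicle DMSO, no 20 nM CPT); pinned compounds; ≥48 hr at 37 °C; CellTiter-Glo luminescence as viability measure.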
uPA surface inh = qHTS for Inhibitors of Cell Surface uPA Generation; cell surface uPA generation assay, qHTS; Potency, µM (titrated, usually from 38.3 µM), without a hit: at the highest dose activity change, negative = inhibition, usual class: inhibitors; actives 0.31% (n = 330,000); AID 540303, 2011; active = well fitted inhibition curve with a large enough effect; inconclusive = small, poorly fitted or top-dose-only effect; inactive = no such curve, though single readings can be large or run the other way; tested in mouse RAW 264.7 cells; also: potency is read from the fitted curve at half-maximal effect; nearly all actives have a fitted effect of over 55% in size
DT40 TDP1 CPT = qHTS for Inhibitors of human tyrosyl-DNA phosphodiesterase 1 (TDP1): qHTS in cells in presence of CPT; AID 686979, 2013; Potency, µM (highest dose often 46.2 µM), for the others: top-dose activity change, negative = growth inhibition, actives largely listed as inhibitors; chicken DT40 Tdp1-/-;hTDP1 cells + 20 nM CPT, ATP luminescence, 48 h; actives 12% (n = 420,000); also: potency is read from the fitted curve at half-maximal effect; nearly all actives have a fitted effect of over 55% in size
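Chicken DT40 Tdp1-/- cells stably complemented with human TDP1 were seeded at 400 cells/well in medium containing 20 nM camptothecin, exposed to pin-transferred compounds, and grown at 37 °C for at least 48 hr. Viability was read as ATP luminescence.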
The depositor's hits bear a star. Unless noted, calls follow the shape of the dose curve; as a rule, active = well fitted curve in the direction sought with a large enough effect; inconclusive = small, poorly fitted or top-dose-only effect, or another doubt; inactive = no such curve, though single readings can be large; an effect the other way counts as inactive or inconclusive. Unless noted, % is scaled to controls: 0 for no effect and ±100 for the full control effect.

Screening CCOC(=S)SCC(=O)Nc1nc(-c2ccc(Br)cc2)cs1 returned HT1080NT lethal 7.3µM*, IL1B secr inh -100*, HT1080 IDH1KD tx 6.5µM*, DT40 TDP1 no CPT 4.6µM*, uPA surface inh -13% and DT40 TDP1 CPT 4.6µM*.
COC(=O)c1ccc(/C=N/Nc2nc3ccccc3[nH]2)cc1 was read as HT1080NT lethal inconclusive, IL1B secr inh -8, HT1080 IDH1KD tx inconclusive, DT40 TDP1 no CPT inconclusive, uPA surface inh -8% and DT40 TDP1 CPT inconclusive.
For CCOC(=O)C1(C)CCCN1C(=O)c1sccc1C (configuration not stated) the results were HT1080NT lethal 16%, IL1B secr inh 18, HT1080 IDH1KD tx 15%, DT40 TDP1 no CPT -14% and DT40 TDP1 CPT 1%.
For CC(=O)/C(N=Nc1ccc(C(=O)O)cc1[N+](=O)[O-])=C(\C)O the results were HT1080NT lethal 0%, IL1B secr inh -6, HT1080 IDH1KD tx -3%, DT40 TDP1 no CPT 11%, uPA surface inh 0% and DT40 TDP1 CPT -1%.
COc1ccccc1NC(=O)c1ccc2nc(C)sc2c1 was read as HT1080NT lethal 3%, IL1B secr inh 19, HT1080 IDH1KD tx -1%, DT40 TDP1 no CPT -16%, uPA surface inh 1% and DT40 TDP1 CPT -2%.
Screening O=C(/C=C/c1cn(CC(O)CN2CCCCCC2)c2ccccc12)c1ccc(Br)cc1 (configuration not stated) returned DT40 TDP1 no CPT 13µM* and DT40 TDP1 CPT 16µM*.
Screening O=[N+]([O-])c1nn(-c2ccc(Cl)cc2)n(O)c1=NCc1ccccc1 returned HT1080NT lethal 2%, IL1B secr inh -13, HT1080 IDH1KD tx -17%, DT40 TDP1 no CPT inconclusive, uPA surface inh -15% and DT40 TDP1 CPT 10µM*.
CCCCN(CCCC)CC(O)COc1ccccc1Br (configuration not stated) was read as HT1080NT lethal -23%, IL1B secr inh inconclusive, HT1080 IDH1KD tx inconclusive, DT40 TDP1 no CPT 16µM*, uPA surface inh 5% and DT40 TDP1 CPT inconclusive.
`O=[N+]([O-])c1cc(CN2CCCC2)c2cccnc2c1O` gave HT1080NT lethal 16µM*, IL1B secr inh -3, HT1080 IDH1KD tx inconclusive, DT40 TDP1 no CPT inconclusive, uPA surface inh 10% and DT40 TDP1 CPT 3%.
Screening O=C(NCc1cccs1)c1csc(COCCO)n1 returned HT1080NT lethal inconclusive, IL1B secr inh 6, HT1080 IDH1KD tx 14%, DT40 TDP1 no CPT -1% and DT40 TDP1 CPT 4%.
For Cn1c(SCC(=O)NCCc2ccccc2)nnc1C1CCCCC1 the results were HT1080NT lethal 5%, IL1B secr inh 6, HT1080 IDH1KD tx 2%, DT40 TDP1 no CPT inconclusive, uPA surface inh 0% and DT40 TDP1 CPT inconclusive.
For O=c1nc(Oc2ccccc2)nc2ncccn12 the results were HT1080NT lethal inconclusive, IL1B secr inh -8, HT1080 IDH1KD tx inconclusive, DT40 TDP1 no CPT inconclusive and DT40 TDP1 CPT inconclusive.
`CCN(CC)CCCNC(=O)Cc1ccc(NC(=O)N2CCCCc3ccccc32)cc1` gave DT40 TDP1 no CPT -18% and DT40 TDP1 CPT -19%.
Screening Cc1nc(NCCNC(=O)c2ccco2)c2c(C)c(C)sc2n1 returned HT1080NT lethal 1%, IL1B secr inh 27, HT1080 IDH1KD tx 0%, DT40 TDP1 no CPT 21µM*, uPA surface inh 11% and DT40 TDP1 CPT inconclusive.
For C[C@@H]1CCCCO[C@H](CN(C)Cc2ccc(C(=O)O)cc2)[C@@H](C)CN([C@H](C)CO)C(=O)c2cc(N(C)C)ccc2O1 the results were HT1080NT lethal 1%, IL1B secr inh -6, HT1080 IDH1KD tx 0%, DT40 TDP1 no CPT -8% and DT40 TDP1 CPT -17%.
For CCCCn1cc(S(=O)(=O)c2ccc(C)c(C)c2)c(=O)c2cc(F)c(N(CC)CC)cc21 the results were DT40 TDP1 no CPT 8.2µM* and DT40 TDP1 CPT 7.3µM*.
For Cn1c(=O)n(C)c2cc(NC(=O)Cc3ccccc3[N+](=O)[O-])ccc21 the results were HT1080NT lethal 0%, IL1B secr inh 13, HT1080 IDH1KD tx -3%, DT40 TDP1 no CPT inconclusive, uPA surface inh 1% and DT40 TDP1 CPT 4%.
For Cc1ccc(C2=CN(Cc3ccccc3)CCC2=O)cc1 the results were HT1080NT lethal 3%, IL1B secr inh -8, HT1080 IDH1KD tx -13%, DT40 TDP1 no CPT inconclusive, uPA surface inh -10% and DT40 TDP1 CPT 21µM*.
`CCc1ccccc1N(CC(=O)NCc1ccco1)C(=O)c1snc(C(N)=O)c1N` gave HT1080NT lethal -1%, IL1B secr inh -19, HT1080 IDH1KD tx 0%, DT40 TDP1 no CPT 18µM*, uPA surface inh 1% and DT40 TDP1 CPT inconclusive.
N/C(=N\OC(=O)/C=C/c1ccccc1Cl)c1ccccn1 was read as HT1080NT lethal inconclusive, IL1B secr inh 1, HT1080 IDH1KD tx 8%, DT40 TDP1 no CPT 8%, uPA surface inh 3.5µM* and DT40 TDP1 CPT -4%.
O=C1NC(Cc2ccc(O)cc2)c2nc3ccc(F)cc3c(=O)n2-c2cc(Cl)ccc21 (configuration not stated) was read as HT1080NT lethal 4%, IL1B secr inh 0, HT1080 IDH1KD tx -8%, DT40 TDP1 no CPT 2%, uPA surface inh 0% and DT40 TDP1 CPT -9%.
CN(C)CCCNCC(=O)NN(c1ccccc1)c1ccccc1 was read as HT1080NT lethal 2%, IL1B secr inh -27, HT1080 IDH1KD tx 8%, DT40 TDP1 no CPT 5%, uPA surface inh 0% and DT40 TDP1 CPT -23%.
`COC(=O)c1sc2cccc(F)c2c1S(=O)(=O)Nc1ccc(C)cc1Cl` gave DT40 TDP1 no CPT 14% and DT40 TDP1 CPT -11%.
COc1ccc(-c2nnc(Nc3ccc(OC)c(C(N)=O)c3)c3ccccc23)cc1 was read as DT40 TDP1 no CPT 16µM* and DT40 TDP1 CPT inconclusive.
For CCOC(=O)N1CCN(S(=O)(=O)c2ccc(OCC(=O)OC)c(Cl)c2)CC1 the results were HT1080NT lethal -3%, IL1B secr inh -91*, HT1080 IDH1KD tx 10%, DT40 TDP1 no CPT -4%, uPA surface inh 1% and DT40 TDP1 CPT 0%.
COc1ccc(NC(=O)CSc2nnc(-c3cccs3)o2)cc1 was read as DT40 TDP1 no CPT -3% and DT40 TDP1 CPT -10%.
CCS(=O)(=O)c1nnnn1-c1ccccc1S(C)(=O)=O was read as HT1080NT lethal 18µM*, IL1B secr inh -97*, HT1080 IDH1KD tx 13µM*, DT40 TDP1 no CPT inconclusive, uPA surface inh 1% and DT40 TDP1 CPT inconclusive.

High-throughput results as filed in PubChem BioAssay.
